The source of these data is PubChem BioAssay (Tox21).

Inconclusive results are not listed. Calls of active or inactive are those of the source. Unless noted, calls follow the shape of the dose curve; as a rule, active = well fitted curve in the direction sought with a large enough effect in the repeat runs; inconclusive = weak or mixed curves; inactive = no such curve, though single readings can be large; an effect the other way counts as inactive or inconclusive.

Assay [1] can be described thus: qHTS assay to identify aromatase inhibitors - cell viability counter screen (AID 743084).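 Also: cells stimulated with testosterone during compound exposure; nearly all actives have a fitted effect of over 55% in size.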 Also: potency is read from the fitted curve at half-maximal effect.
Assay [2] in a line: qHTS assay to identify small molecule that activate the aryl hydrocarbon receptor (AhR) signaling pathway - cell viability counter screen (AID 743086).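 Also: HepG2 liver cells carrying the AhR DRE luciferase reporter; series mostly up to about 70 µM; nearly all actives have a fitted effect of over 45% in size.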 The method in brief:
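HepG2-AhR-luc (HG2L7.5c1) cells, 4000/well, were preincubated 5 h at 37C, exposed to compound in qHTS format for 24 hr at 37C, then given CellTiter-Fluor for 30 min; viability was read as fluorescence in the reporter wells.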
A general note: Quantitative high-throughput screening tests each substance at several concentrations.

For assay [3], the target named is Peroxisome proliferator-activated receptor gamma (Homo sapiens) (UniProt P37231). The assay is described as follows: qHTS assay to identify small molecule agonists of the peroxisome proliferator-activated receptor gamma (PPARg) signaling pathway (AID 743094; active = well fitted activation curve with a large enough effect in the signal ratio in the repeat runs, not every such curve was filed as active; the % refers to the signal ratio). The method, boiled down: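 Agonist activity was taken from a beta-lactamase reporter (FRET substrate, 1 h at room temperature) in HEK293H cells carrying a PPARg UAS-bla construct. Compounds in DMSO were incubated 17 h at 37C after a 5 h cell pre-incubation.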

The nature of assay [4]: qHTS assay for small molecule agonists of the antioxidant response element (ARE) signaling pathway (AID 743202; active = well fitted activation curve with a large enough effect in the signal ratio in the repeat runs, not every such curve was filed as active; the % refers to the signal ratio; also: potency is read from the fitted curve at half-maximal effect). The method, boiled down: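 Following a 16 h, 37 C exposure of reporter HepG2 cells (ARE-driven beta-lactamase, 2,000 cells/well) to compounds, FRET substrate was applied for 2 h at room temperature and fluorescence intensity recorded.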
The nature of assay [5]: qHTS assay for small molecule agonists of the antioxidant response element (ARE) signaling pathway - cell viability counter screen (AID 743203; calls by dose curve; also: nearly all actives have a fitted effect of over 55% in size). The method, boiled down:
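Viability counter screen: CellTiter-Glo luminescence, read after 30 min at room temperature, in ARE-bla HepG2 wells. Compound exposure lasted 16 h at 37C/5% CO2, following a 5 h pre-incubation of the cells after plating.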

Assay [6] is described as follows: qHTS assay for small molecule activators of the heat shock response signaling pathway (AID 743210; active = well fitted activation curve with a large enough effect in the signal ratio in the repeat runs, with a control signal flat, not every such curve was filed as active; the % refers to the signal ratio; also: series mostly up to about 63 µM). The method in brief:
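Heat shock element–beta-lactamase HeLa reporter cells; qHTS with compounds for 5 h at 37 C; detection by FRET substrate fluorescence after 2.5 h at RT.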

The nature of assay [7]: qHTS assay to identify small molecule agonists of the peroxisome proliferator-activated receptor delta (PPARd) signaling pathway - cell viability counter screen (AID 743211). Also: nearly all actives have a fitted effect of over 55% in size. The method in brief: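 Multiplexed format: after the 2 h room-temperature LiveBLAzer B/G FRET step, CellTiter-Glo was added to the same wells. Luminescence after 30 min gave cell viability; compound exposure was 17 h at 37C.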

Assay [8] concerns the target Peroxisome proliferator-activated receptor delta (Homo sapiens) (UniProt Q03181). Description: qHTS assay to identify small molecule agonists of the peroxisome proliferator-activated receptor delta (PPARd) signaling pathway (AID 743212; calls by dose curve). The method, boiled down:
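Beta-lactamase reporter read by fluorescence (LiveBLAzer B/G FRET, 2 h, room temperature). Test agents, in DMSO, incubated at 37 C with PPARd-bla HEK293H cells.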

Assay [9] in a line: qHTS assay to identify small molecule antagonists of the peroxisome proliferator-activated receptor delta (PPARd) signaling pathway - cell viability counter screen (AID 743213). Also: nearly all actives have a fitted effect of over 50% in size. The method in brief:
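Viability counter-screen, qHTS format: PPARd-bla HEK293H, L165041 300 nM final, 17 h compound exposure at 37 C, CellTiter-Glo luminescence after 30 min RT.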

Assay [10] deals with Bile acid receptor (Homo sapiens) (UniProt Q96RI1). The assay is described as follows: qHTS assay to identify small molecule antagonists of the farnesoid-X-receptor (FXR) signaling pathway (AID 743217; active = well fitted inhibition curve with a large enough effect in the signal ratio in the repeat runs, not every such curve was filed as active; the % refers to the signal ratio). The method in brief: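 Antagonist mode: chenodeoxycholic acid at 50 uM final stimulates a UAS-driven beta-lactamase reporter in HEK 293T FXR-bla cells during 16 h, 37C compound exposure. Read-out is FRET substrate fluorescence after 2 h at room temperature.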

A short description of assay [11]: qHTS assay to identify small molecule agonists of the farnesoid-X-receptor (FXR) signaling pathway - cell viability counter screen (AID 743218). Also: nearly all actives have a fitted effect of over 45% in size. The method in brief:
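Viability counter screen in the same wells: CellTiter-Glo luminescence, 30 min room-temperature incubation, measured after the beta-lactamase read. Cells were GeneBLAzer FXR-UAS-bla HEK 293T, compound-treated 16 h at 37C.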

Assay [12] addresses Bile acid receptor (Homo sapiens) (UniProt Q96RI1). Description: qHTS assay to identify small molecule agonists of the farnesoid-X-receptor (FXR) signaling pathway (AID 743220; active = well fitted activation curve with a large enough effect in the signal ratio in the repeat runs, not every such curve was filed as active; the % refers to the signal ratio). The method, boiled down:
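FXR-UAS-bla HEK 293T cells carrying a UAS-driven beta-lactamase reporter were plated for 5 h at 37C/5% CO2, then exposed to DMSO-dissolved Tox21 10K compounds for 16 h at 37C. A LiveBLAzer B/G FRET substrate was loaded for 2 h at room temperature before fluorescence reading.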

Assay [13] can be described thus: qHTS assay to identify small molecule antagonists of the farnesoid-X-receptor (FXR) signaling pathway - cell viability counter screen (AID 743221; active = well fitted cell-killing curve with a large enough effect in the repeat runs, not every such curve was filed as active; also: nearly all actives have a fitted effect of over 50% in size). The method in brief: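 CellTiter-Glo, 30 min RT, luminescence; same wells as the LiveBLAzer FRET read. Cells: FXR-UAS-bla HEK 293T. Treatment: compound with chenodeoxycholic acid 50 uM final, 16 h at 37 C.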
Assay [14] addresses Vitamin D3 receptor (Homo sapiens) (UniProt P11473). The assay is described as follows: qHTS assay to identify small molecule agonists of the vitamin D receptor (VDR) signaling pathway (AID 743222; calls by dose curve). The method, boiled down: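 Agonist mode, beta-lactamase reporter: fluorescence from LiveBLAzer B/G FRET substrate (2 h, room temperature) read after 16 h compound treatment at 37 C of VDR-bla cells, which were pre-incubated 4 h after seeding.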

Assay [15] shares this target. Description: qHTS assay to identify small molecule antagonists of the vitamin D receptor (VDR) signaling pathway (AID 743223; active = well fitted inhibition curve with a large enough effect in the signal ratio in the repeat runs, not every such curve was filed as active; the % refers to the signal ratio). The method in brief: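 After VDR-bla cells are plated and left 4 h at 37C, DMSO-dissolved compounds and 3 nM (final) calcitriol agonist are added. Incubation continues 16 h at 37C; FRET beta-lactamase substrate then develops 2 h at room temperature.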

For assay [16], the target named is Peroxisome proliferator-activated receptor gamma (Homo sapiens) (UniProt P37231). The assay is described as follows: qHTS assay to identify small molecule antagonists of the peroxisome proliferator-activated receptor gamma (PPARg) signaling pathway (AID 743191; calls by dose curve; also: series mostly up to about 63 µM; nearly all actives have a fitted effect of over 30% in size). The method in brief: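 GeneBLAzer PPARg UAS-bla HEK293H cells carrying a UAS-driven beta-lactamase reporter were plated at 3000 cells/well, preincubated 5 h at 37C, then given compound for 17 h at 37C; LiveBLAzer B/G FRET substrate was read after 1 h at room temperature.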

A short description of assay [17]: qHTS assay to identify small molecule antagonists of the peroxisome proliferator-activated receptor gamma (PPARg) signaling pathway - cell viability counter screen (AID 743194). Also: nearly all actives have a fitted effect of over 55% in size. The method in brief:
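PPARg-UAS-bla HEK293H cells were plated, rested 5 h at 37 C, then treated with compounds plus rosiglitazone (50 nM final) for 17 h at 37 C; viability was then read by CellTiter-Glo luminescence after 30 min at room temperature.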

Assay [18] is described as follows: qHTS assay for small molecule activators of the heat shock response signaling pathway - cell viability counter screen (AID 743209). Also: nearly all actives have a fitted effect of over 50% in size. The method, boiled down: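 Cytotoxicity counter screen run in the same wells as the heat-shock bla reporter assay: HeLa HSE-bla cells, 5 h compound exposure at 37 C, viability read by CellTiter-Glo luminescence.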
The target in assay [19] is Peroxisome proliferator-activated receptor delta (Homo sapiens) (UniProt Q03181). Description: qHTS assay to identify small molecule antagonists of the peroxisome proliferator-activated receptor delta (PPARd) signaling pathway (AID 743215; active = well fitted inhibition curve with a large enough effect in the signal ratio in the repeat runs, not every such curve was filed as active; the % refers to the signal ratio;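 also: cells stimulated with agonist L165041 at 300 nM final during compound exposure; series mostly up to about 62 µM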). The method in brief: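 Agonist L165041 (300 nM final) added with compound to PPARd-bla HEK293H UAS-bla reporter cells; 17 h incubation at 37 C. Read-out: LiveBLAzer FRET substrate, 2 h at room temperature, fluorescence intensity.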
Peroxisome proliferator-activated receptor delta (Homo sapiens), sequence (Q03181 whole entry, looked up): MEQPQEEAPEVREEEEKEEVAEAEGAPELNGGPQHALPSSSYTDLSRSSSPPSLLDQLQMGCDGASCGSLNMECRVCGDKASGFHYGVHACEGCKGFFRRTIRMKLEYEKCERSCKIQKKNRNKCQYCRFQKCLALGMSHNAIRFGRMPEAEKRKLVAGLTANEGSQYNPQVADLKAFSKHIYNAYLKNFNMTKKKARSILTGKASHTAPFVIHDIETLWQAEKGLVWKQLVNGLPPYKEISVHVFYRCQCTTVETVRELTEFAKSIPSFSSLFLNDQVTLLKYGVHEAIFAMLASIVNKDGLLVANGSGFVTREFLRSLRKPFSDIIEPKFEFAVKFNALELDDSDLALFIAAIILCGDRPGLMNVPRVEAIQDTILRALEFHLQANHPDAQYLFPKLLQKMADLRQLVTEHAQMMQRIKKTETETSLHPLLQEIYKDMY

Vitamin D3 receptor (Homo sapiens), sequence (P11473 whole entry, looked up): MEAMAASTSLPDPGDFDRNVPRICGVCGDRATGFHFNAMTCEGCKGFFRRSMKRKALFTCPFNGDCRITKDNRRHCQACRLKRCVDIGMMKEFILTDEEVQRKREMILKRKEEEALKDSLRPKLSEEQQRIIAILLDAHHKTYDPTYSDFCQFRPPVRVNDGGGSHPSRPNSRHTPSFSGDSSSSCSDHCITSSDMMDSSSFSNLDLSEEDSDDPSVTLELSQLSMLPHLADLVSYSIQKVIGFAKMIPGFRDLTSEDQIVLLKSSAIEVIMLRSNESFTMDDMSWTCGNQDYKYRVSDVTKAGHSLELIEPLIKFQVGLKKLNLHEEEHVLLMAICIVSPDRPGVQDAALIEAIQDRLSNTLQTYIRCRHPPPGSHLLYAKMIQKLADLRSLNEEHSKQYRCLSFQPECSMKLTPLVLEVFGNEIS
Peroxisome proliferator-activated receptor gamma (Homo sapiens), sequence (P37231 whole entry, looked up): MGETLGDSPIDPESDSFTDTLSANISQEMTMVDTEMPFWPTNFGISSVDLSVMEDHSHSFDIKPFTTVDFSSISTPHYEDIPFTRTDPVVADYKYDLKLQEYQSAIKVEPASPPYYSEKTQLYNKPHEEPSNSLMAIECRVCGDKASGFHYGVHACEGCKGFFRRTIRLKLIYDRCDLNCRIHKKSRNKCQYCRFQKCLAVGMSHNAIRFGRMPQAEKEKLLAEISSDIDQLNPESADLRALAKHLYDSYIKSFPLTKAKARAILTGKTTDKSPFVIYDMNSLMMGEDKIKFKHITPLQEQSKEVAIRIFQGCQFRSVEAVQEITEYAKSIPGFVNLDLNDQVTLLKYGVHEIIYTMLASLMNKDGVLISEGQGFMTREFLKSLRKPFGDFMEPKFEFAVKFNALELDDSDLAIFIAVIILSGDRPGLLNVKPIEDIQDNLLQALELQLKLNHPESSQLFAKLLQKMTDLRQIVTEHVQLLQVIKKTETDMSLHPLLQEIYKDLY
Bile acid receptor (Homo sapiens), sequence (Q96RI1 whole entry, looked up): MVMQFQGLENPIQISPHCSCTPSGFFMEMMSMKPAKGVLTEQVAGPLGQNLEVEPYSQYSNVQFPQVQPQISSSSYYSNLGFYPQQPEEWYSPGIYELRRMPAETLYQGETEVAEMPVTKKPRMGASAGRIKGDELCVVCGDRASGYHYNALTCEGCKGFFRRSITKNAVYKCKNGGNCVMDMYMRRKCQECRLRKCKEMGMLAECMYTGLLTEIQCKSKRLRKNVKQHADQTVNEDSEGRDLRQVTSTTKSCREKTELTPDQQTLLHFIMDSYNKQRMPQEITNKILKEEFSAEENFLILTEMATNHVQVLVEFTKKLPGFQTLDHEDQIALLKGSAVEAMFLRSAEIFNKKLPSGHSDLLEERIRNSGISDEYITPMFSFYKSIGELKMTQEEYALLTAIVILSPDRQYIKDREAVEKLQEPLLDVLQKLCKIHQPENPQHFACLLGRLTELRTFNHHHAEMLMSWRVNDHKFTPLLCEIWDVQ

`c1ccc2sc(SN(C3CCCCC3)C3CCCCC3)nc2c1`: the Potency entry in assay [1], in assay [2], in assay [3], in [5], in assay [6] and in assay [7] was “inactive” throughout. Also, the Potency entry in assay [8], in assay [9], in assay [10], in [11], in [12] and in [13] was “inactive” in each case. Moreover, the Potency entry in assay [14] and in [15] was “inactive” throughout. Also, the Potency in assay [4] was 30.3 µM (active).
In the case of `CC(=O)OCCN(CCOC(C)=O)c1ccc(N=Nc2ccc([N+](=O)[O-])cc2C#N)cc1`, the Potency in assay [1] is 27.3 µM (active). For the same compound, the Potency result in assay [2], in assay [3], in assay [16], in assay [17], in assay [5] and in assay [18] was “inactive” each time. Moreover, the Potency result in [6], in assay [7], in assay [9], in [11], in assay [13] and in assay [14] was “inactive” throughout.
Regarding `Cc1cc(C)c(N)cc1C`, the Potency entry in assay [1], in assay [2], in assay [3], in assay [17], in assay [4] and in assay [5] was “inactive” throughout. The Potency entry in [6], in [7], in [8], in assay [9], in assay [19] and in assay [10] was “inactive” in each case. In addition, the Potency result in [11], in [12], in assay [13], in assay [14] and in [15] was “inactive” throughout.
On to `COc1cc(N)c(Cl)cc1C(=O)NC1CCN(CCCOc2ccc(F)cc2)CC1OC` (configuration not stated), for which the Potency result in assay [1], in [2], in assay [3], in assay [16], in [17] and in assay [4] was “inactive” in each case. For the same compound, the Potency entry in [5], in [18], in assay [6], in assay [8], in [19] and in assay [13] was “inactive” throughout.
In the case of `O=C=Nc1cccc(C(F)(F)F)c1`, the Potency result in [1], in assay [2], in assay [3], in assay [5], in assay [18] and in assay [6] was “inactive” throughout. Also, the Potency entry in assay [8] and in assay [19] was “inactive” each time.
Turning to `C=CC(=O)OCC1CC2CC1C1CCC(COC(=O)C=C)C21` (configuration not stated), the Potency result in [1], in assay [2], in assay [3], in assay [5], in assay [7] and in assay [11] was “inactive” throughout.
Regarding `CCCCC(CC)CN` (configuration not stated), the Potency entry in [1], in assay [2], in [3], in [16], in assay [17] and in [5] was “inactive” in each case. The Potency result in assay [6], in [19], in assay [14] and in assay [15] was “inactive” each time.
For the compound `CCC(=O)OC`, the Potency entry in assay [1], in assay [2], in assay [3], in assay [16], in [17] and in assay [4] was “inactive” each time. For the same compound, the Potency entry in [5], in assay [18], in assay [6], in assay [7], in [11] and in [14] was “inactive” in each case. In addition, the Potency entry in [15] is “inactive”.
In the case of `C[C@H]1c2cccc(O)c2C(O)=C2C(=O)[C@]3(O)C(O)=C(C(N)=O)C(=O)[C@@H](N(C)C)[C@@H]3[C@@H](O)[C@@H]21`, the Potency result in assay [1], in assay [2], in assay [3], in [17], in assay [5] and in assay [18] was “inactive” in each case. Further, the Potency result in [7], in [9] and in [13] was “inactive” each time.
As for `c1ccc(C[n+]2cccc3ccccc32)cc1`, the Potency result in [1], in [2], in assay [3], in [16], in [5] and in [18] was “inactive” each time. Also, the Potency result in [6], in [7], in assay [9], in assay [19], in assay [10] and in assay [12] was “inactive” throughout. In addition, the Potency entry in [13] and in [14] was “inactive” throughout.
